The values that follow come from the supplement of paper PMC10338343.

The test system of this experiment is MIWI (PIWIL1) piRISC loaded with L1MC piRNA (30 nt). In words: pre-steady-state target cleavage rate (min^-1); MIWI and MILI are mouse PIWI proteins and EfPiwi is from a freshwater sponge; tags in brackets are library labels; higher = faster piRNA-guided slicing of the target. The conditions noted are these: guide: L1MC piRNA 5'p-UAACUAAAUACUAUGCAAGCUGUAGGUCCU
In short, it runs like this:
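Three pooled Cleave-'n-Seq trials supplied the data, with k3 capped at 0.0001 min^-1. In each, […] transcribed, DNA-blocked target RNA library and 1 nM active affinity-purified piRISC with one synthetic guide reacted in HEPES–potassium acetate buffer at 33 °C for 0–8 or 0–960 min, with or without 500 nM GTSF1 partner protein. Uncleaved targets were sequenced and normalised to depth and to weakly complementary targets. A burst-and-steady-state fit provided the pre-steady-state cleavage rate.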

The mark [1] stands for this setting: auxiliary factor: 500 nM mouse GTSF1.
Setting [2] is: auxiliary factor: none (no GTSF1).

± gives the standard deviation. Over roughly 8,200 sequences, “pre-steady-state target cleavage rate” has its median near 0.024; the highest 2% begin near 1.3. What follows is part of a selection rich in the highest values, with near analogues and random picks from the rest. A value given as a limit tells only on which side of the number the result lay.
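Note: 1 nM active piRISC with 0.1 nM target library at 33 °C single turnover.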

As to UCCUGGAAGAGCUUGCAUAGUAUUUUGUUA, the “pre-steady-state target cleavage rate” value by setting is: under setting [1], 0.704 ± 0.076; under setting [2], 0.0231 ± 0.0062.
Take UCCUGGUACAGCUUGCCAUAGUAUUUAGUUA: the “pre-steady-state target cleavage rate” value under setting [1] was found to be 0.0951 ± 0.024.
On the same count and under the same terms, then UCCUGGAUGUCGUUAGCAUAGUAUUUAGUUA, with 0.0102 ± 0.0036.
In the case of UGGACGUACAGCUUGCAUAGUAUUUUCAAA, the “pre-steady-state target cleavage rate” value worked out at 0.213 ± 0.034 under setting [1] and 0.00471 ± 0.0022 under setting [2].
Taken in the same sequence, the figures for UGGACGUUCAGCUUGCAUAGUAUUUAGUUA were 1.37 ± 0.052 and 0.0691 ± 0.012.
For the sequence AGGACCUACAACUUGCAUAGUAUUUAGUUA, the “pre-steady-state target cleavage rate” value runs as follows: under setting [1], 1.08 ± 0.031; under setting [2], 0.0712 ± 0.011.
Regarding UCCUGGAUGAGCUUGCAUAGUAAUUAGAUA, the “pre-steady-state target cleavage rate” value runs as follows: under setting [1], 0.136 ± 0.034; under setting [2], 0.00679 ± 0.0036.
As for UCGUCCUACAGCUUGCAAAGUAUUUAGUUA, the “pre-steady-state target cleavage rate” value was determined as 1.3 ± 0.032 under setting [1] and 0.0388 ± 0.0068 under setting [2].
Taken in the same sequence, the figures for UCGACCUACAGCUUGUCAUAGUAUUUAGUUA were 0.742 ± 0.083 and 0.00458 ± 0.0029.
UCCUGCUACAGCAUGCAUAGUAUUUAGUAA: the “pre-steady-state target cleavage rate” value under setting [1] came to 0.655 ± 0.063 and the “pre-steady-state target cleavage rate” value under setting [2] was determined as 0.00614 ± 0.0024.
AGGACCUACAGCUUGCAUAGUAUAAAGAAA: under setting [1], the “pre-steady-state target cleavage rate” value was 0.434 ± 0.077.
UCCUGGAUGUCGAAGGAUAGUAUUUUGUUA: the “pre-steady-state target cleavage rate” value under setting [2] was < 0.0001.
On to UCCUGGAUGUCCUUGAAUAGUAUUUAGUUA, for which the “pre-steady-state target cleavage rate” value came to 0.0223 ± 0.0065 under setting [1] and 0.00268 ± 0.0026 under setting [2].
Consider UCGACCUACAGCUUGCAGAGUAUUUAGUUA, for which the “pre-steady-state target cleavage rate” value runs as follows: under setting [1], 1.05 ± 0.066; under setting [2], 0.0315 ± 0.0073.
Take UCCUGCUACAGCUACCAUAGUAUUUAGUUA: the “pre-steady-state target cleavage rate” value under setting [1] amounted to 0.337 ± 0.032.
Still for that read-out and setting: then UCCUGCUACAGCUUGCAUAGUUAUUACAAA, with 0.0101 ± 0.0052.
Take UCCUGGAUGUCCUUGCAUAGUAUUUAGUCA: the “pre-steady-state target cleavage rate” value by setting is: under setting [1], 0.0473 ± 0.011; under setting [2], 0.00568 ± 0.0021.
Regarding UCCUGGAUCCAGCUUGCAUAGUAUUUAGUUA, the “pre-steady-state target cleavage rate” value reads like this: under setting [1], 1.31 ± 0.081; under setting [2], 0.0546 ± 0.016.
Taken in the same sequence, the figures for UGGACCUACAGCUAGCAUAGUAUUUAGUAA were 1.08 ± 0.065 and 0.016 ± 0.0033.
Consider UCGACCUACUGCUUGCAUAGUAUUUAGUAA, for which the “pre-steady-state target cleavage rate” value under setting [1] was 0.797 ± 0.036 and the “pre-steady-state target cleavage rate” value under setting [2] amounted to 0.0434 ± 0.0074.
As to UCCUCCAACAGCUUGCAUAGUAUUUAGUUA, the “pre-steady-state target cleavage rate” value was 1.37 ± 0.041 under setting [1] and 0.0735 ± 0.013 under setting [2].
With UGGACCUACAUGCUUGCAUAGUAUUUAGUUA, the “pre-steady-state target cleavage rate” value is, setting by setting: under setting [1], 0.925 ± 0.054; under setting [2], 0.0601 ± 0.013.
Taken in the same sequence, the figures for UCCUGGAACAGCUUGCUAUGUAUUUAGUUA were 0.0729 ± 0.011 and 0.00814 ± 0.0024.
In the case of UCCUGGAUGUCCUUGCAUAGUAUAUUGUUA, the “pre-steady-state target cleavage rate” value under setting [1] came to 0.00947 ± 0.0039.
As for UCCUGGUACAGCCUUGCAUAGUAUUUAGUUA, the “pre-steady-state target cleavage rate” value was determined as 0.594 ± 0.049 under setting [1] and 0.0422 ± 0.0091 under setting [2].
With UCCACCUACACCAUGCAUAGUAUUUAGUUA, the “pre-steady-state target cleavage rate” value under setting [1] worked out at 0.719 ± 0.036 and the “pre-steady-state target cleavage rate” value under setting [2] was 0.0161 ± 0.003.
AGGACCUACAGCUUGCAUAGAUUUUAGAAA: under setting [1], the “pre-steady-state target cleavage rate” value came out at 0.247 ± 0.071.
For UCGUGGUACAGCUUGCAUAGUAUUUAGAAA, the “pre-steady-state target cleavage rate” value is 0.305 ± 0.029 under setting [1] and 0.00755 ± 0.0023 under setting [2].
In the case of UCGCCCUACAGCUUGCAUAGUAUUUAGUUA, the “pre-steady-state target cleavage rate” value under setting [1] amounted to 1.32 ± 0.055 and the “pre-steady-state target cleavage rate” value under setting [2] stood at 0.0692 ± 0.011.
For the sequence UCCUGGAUGUGCUUGCAUAGUAUAAAGUAA, the “pre-steady-state target cleavage rate” value under setting [1] came to 0.00523 ± 0.0043.
Consider UCCUGGAACAGGUUGCAUAGUAUUUAGAAA, for which the “pre-steady-state target cleavage rate” value under setting [1] was found to be 0.362 ± 0.043.
Take UCCUGCUUCAGCUUGGAUAGUAUUUAGUUA: the “pre-steady-state target cleavage rate” value is, setting by setting: under setting [1], 1.18 ± 0.078; under setting [2], 0.049 ± 0.0081.
For UCGGACCUACAGCUUGCAUAGUAUUUAGUUA, the “pre-steady-state target cleavage rate” value under setting [1] worked out at 1.37 ± 0.097 and the “pre-steady-state target cleavage rate” value under setting [2] turned out to be 0.0616 ± 0.01.
In the case of AGGAGCUACACCUUGCAUAGUAUUUAGUUA, the “pre-steady-state target cleavage rate” value under setting [1] is 1.36 ± 0.044 and the “pre-steady-state target cleavage rate” value under setting [2] amounted to 0.0609 ± 0.012.
For the sequence UCCUGGAUCAGCUUGCAUAGAAUUUACAAA, the “pre-steady-state target cleavage rate” value under setting [1] is 0.0559 ± 0.014.
As for UCCACCUACAGGUUGCAUAGUAUUUACAAA, the “pre-steady-state target cleavage rate” value under setting [1] was determined as 0.336 ± 0.052.
Consider UGGACCAACAGCUUGCAUAGUAUUUAGUAA, for which the “pre-steady-state target cleavage rate” value by setting is: under setting [1], 1.17 ± 0.06; under setting [2], 0.0641 ± 0.015.
As for UCCUGGAUCAGCUUGCAUAGUAUAUAGUAA, the “pre-steady-state target cleavage rate” value is, setting by setting: under setting [1], 0.458 ± 0.054; under setting [2], 0.0134 ± 0.0052.
Take UCCUGGAUGUGCAUUGCAUAGUAUUUAGUUA: the “pre-steady-state target cleavage rate” value is, setting by setting: under setting [1], 0.223 ± 0.023; under setting [2], 0.0111 ± 0.0032.
On to UCGACCAACAGCUUGCAUAGUAUUUAGUUA, for which the “pre-steady-state target cleavage rate” value turned out to be 1.62 ± 0.054 under setting [1] and 0.0825 ± 0.014 under setting [2].
For UCCUGGAUCAGCUUGCAUAGUAUUUUAGUUA, the “pre-steady-state target cleavage rate” value by setting is: under setting [1], 0.979 ± 0.05; under setting [2], 0.0222 ± 0.0046.
Turning to UCCUGGAACAGCUUGCAAUGUAUUUAGUUA, the “pre-steady-state target cleavage rate” value stood at 0.265 ± 0.02 under setting [1] and 0.00723 ± 0.0039 under setting [2].
Turning to UGGACCUACAGCUUGCAAUAGUAUUUAGUUA, under setting [1], the “pre-steady-state target cleavage rate” value was 0.0655 ± 0.011.
As to AGGACCUACACCUUGCAUAGUAUUUAGUAA, the “pre-steady-state target cleavage rate” value turned out to be 0.838 ± 0.068 under setting [1] and 0.0538 ± 0.0089 under setting [2].
Taken in the same sequence, the figures for UCGACGAACAGCUUGCAUAGUAUUUAGUUA were 1.38 ± 0.049 and 0.0836 ± 0.015.
For the sequence UGUGACCUACAGCUUGCAUAGUAUUUAGUUA, the “pre-steady-state target cleavage rate” value by setting is: under setting [1], 1.45 ± 0.063; under setting [2], 0.0959 ± 0.018.
For UCCUGGUACACCUUGCAUAGUAUUUAGUAA, the “pre-steady-state target cleavage rate” value reads like this: under setting [1], 0.334 ± 0.078; under setting [2], 0.0104 ± 0.0044.
As for UCCACCAACAGCUUCCAUAGUAUUUAGUUA, the “pre-steady-state target cleavage rate” value by setting is: under setting [1], 0.0426 ± 0.015; under setting [2], 0.00399 ± 0.0017.
The matching figures for UCCUGGUACAGCUUGGAUAGUAUUUAGUAA: 0.421 ± 0.095 and 0.0149 ± 0.0041.
For the sequence UGGACCUACAGCUUGCAUAGUAUGUAGUUA, the “pre-steady-state target cleavage rate” value runs as follows: under setting [1], 0.332 ± 0.041; under setting [2], 0.0171 ± 0.0041.
For UCCUGGAACAGCUUGCAUAGUAUUAUCUUA, the “pre-steady-state target cleavage rate” value under setting [1] came out at 0.141 ± 0.028 and the “pre-steady-state target cleavage rate” value under setting [2] is 0.00408 ± 0.0029.
Consider AGGACCUACAUGCUUGCAUAGUAUUUAGUUA, for which the “pre-steady-state target cleavage rate” value runs as follows: under setting [1], 0.767 ± 0.056; under setting [2], 0.0684 ± 0.013.
For the sequence UGGACCAACAGCUUGGAUAGUAUUUAGUUA, the “pre-steady-state target cleavage rate” value was found to be 1.49 ± 0.054 under setting [1] and 0.0691 ± 0.011 under setting [2].
Consider UCCACCUACUGCUUGCAUAGUAUUUAGAUA, for which the “pre-steady-state target cleavage rate” value stood at 0.253 ± 0.043 under setting [1] and 0.0104 ± 0.0021 under setting [2].
Consider UCGACCUACAGCUUAGCAUAGUAUUUAGUUA, for which the “pre-steady-state target cleavage rate” value worked out at 1.59 ± 0.058 under setting [1] and 0.0251 ± 0.0054 under setting [2].
Turning to UCCUGGAUGAGCUUGCAUAGUAUUAUGAAA, the “pre-steady-state target cleavage rate” value under setting [1] came to 0.0112 ± 0.0054.
As to UGGACCUACAGCUUGGAUAGUAUUUAGUAA, the “pre-steady-state target cleavage rate” value runs as follows: under setting [1], 0.851 ± 0.062; under setting [2], 0.0355 ± 0.006.
For the sequence UCGACCUACAACUUGCAUAGUAUUUAGUUA, the “pre-steady-state target cleavage rate” value under setting [1] was determined as 1.33 ± 0.041 and the “pre-steady-state target cleavage rate” value under setting [2] was 0.0746 ± 0.015.
For the sequence UCCUGCUACAGCUUGCAUUCUAUUUACAAA, the “pre-steady-state target cleavage rate” value under setting [1] turned out to be 0.0158 ± 0.0068.
As for UCCUCCUACAGCUUGGAUAGUAUUUAGUAA, the “pre-steady-state target cleavage rate” value is, setting by setting: under setting [1], 0.707 ± 0.045; under setting [2], 0.0186 ± 0.0033.
Consider UCCACCUACAGCUUGCAUAGUACUUUAGUUA, for which the “pre-steady-state target cleavage rate” value runs as follows: under setting [1], 0.447 ± 0.035; under setting [2], 0.00964 ± 0.0027.
With UCCUCCUUCAGCUUGCUUAGUAUUUAGUUA, the “pre-steady-state target cleavage rate” value runs as follows: under setting [1], 1.31 ± 0.054; under setting [2], 0.0243 ± 0.0053.
For the sequence UCCUCCUACAGCUUGGCAUAGUAUUUAGUUA, the “pre-steady-state target cleavage rate” value under setting [1] turned out to be 0.831 ± 0.11 and the “pre-steady-state target cleavage rate” value under setting [2] was found to be 0.0114 ± 0.0021.
Take UCCUCCUUCAGCUUGCAUAGUAUUUAGUUA: the “pre-steady-state target cleavage rate” value runs as follows: under setting [1], 1.23 ± 0.036; under setting [2], 0.0537 ± 0.0085.
